Consider 30 compounds from PubChem BioAssay (NCATS).

Experiment [1] deals with Atrial natriuretic peptide receptor 2 (Homo sapiens) (UniProt P20594). The experiment in a line: Natriuretic polypeptide receptor (hNpr2) antagonism - Pilot subtype selectivity assay (AID 1347050; calls by dose curve; further: potency means the concentration at half of the fitted maximal effect). The method in brief:
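cGMP-sensor HEK293/hNpr2 cells; 2% GloSensor reagent 2 h RT; compounds 30 min; baseline luminescence read; 1 nM hNppC agonist 20 min RT; final luminescence read by CCD camera. Antagonism = reduced post-agonist signal.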

A short description of experiment [2]: NS1 protein of Zika virus - qHTS assay to identify small molecule inhibitors in human HEK 293 cells (AID 1347053). Further: series mostly up to about 46 µM; nearly all actives have a fitted effect of over 55% in size. The method in brief: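 Inhibition of NS1 expression was scored in HEK 293 cells given compound 1 h ahead of MR766 virus (MOI = 0.5). Following 24 h at 37 C, two anti-NS1 antibodies generated a TR-FRET signal, scaled between uninfected and infected controls.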
(qHTS replaces the single test concentration by a dilution series.)

Experiment [3] deals with T1, Tyrosine-protein phosphatase non-receptor type substrate 1 (Homo sapiens) + Leukocyte surface antigen CD47 (Homo sapiens) (UniProt P78324+Q08722). The experiment in a line: CD47-SIRPalpha protein protein interaction - LANCE assay qHTS validation (AID 1347057; active means well fitted curve in the direction sought with a large enough effect in the signal ratio, with a control signal flat, not every such curve was filed as active; the % refers to the signal ratio; further: series mostly up to about 38 µM). The method in brief:
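First, His-tagged CD47 and Eu-labelled anti-His antibody met the compound for 30 min; next, site-specifically biotinylated SIRPalpha was added for 30 min; finally streptavidin-APC was added before reading the TR-FRET ratio.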
For orientation: TR-FRET usually uses a lanthanide donor and a delayed reading to cut background.

Experiment [4] addresses T1, Tyrosine-protein phosphatase non-receptor type substrate 1 (Homo sapiens) + Leukocyte surface antigen CD47 (Homo sapiens). The experiment in a line: CD47-SIRPalpha protein protein interaction - Alpha assay qHTS validation (AID 1347059).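 Further: bead proximity luminescence from CD47 binding SIRPalpha after compound preincubation with SIRPalpha.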 The method in brief:
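Soluble extracellular domains: Avi-tag biotinylated SIRPalpha (25 nM) preincubated 30 min RT with compound, then 6His-CD47 (12.5 nM) 30 min; Ni-NTA acceptor and streptavidin donor beads (10 ug/mL) 30 min, AlphaScreen read. PBS pH 7.4, 0.05% IGEPAL.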

The target of experiment [5] is Parathyroid hormone/parathyroid hormone-related peptide receptor (Homo sapiens) (UniProt Q03431). The experiment in a line: qHTS for PTHR1 Agonists: Optimization Screen against the NCGC LOPAC library (AID 1347079).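 Further: GloSensor cAMP luminescence in HEK-293 GP2 cells expressing human PTHR1 with IBMX.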 The method in brief:
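Compounds were tested across a qHTS titration. PTHR1-expressing GP2 cells report cAMP rises via GloSensor luminescence after 1 hr compound exposure at 37C with IBMX present.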

Experiment [6] deals with T1, Tyrosine-protein phosphatase non-receptor type substrate 1 (Homo sapiens) + Leukocyte surface antigen CD47 (Homo sapiens). The experiment in a line: CD47-SIRPalpha protein protein interaction - HTRF assay qHTS validation (AID 1347058; active means well fitted curve in the direction sought with a large enough effect in the signal ratio, not every such curve was filed as active; the % refers to the signal ratio; further: series mostly up to about 38 µM). The gist of the method: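 TR-FRET read (Ch1/Ch2 ratio) of soluble extracellular CD47 and Avi-biotinylated SIRPalpha domains in PBS pH 7.4 with 0.05% IGEPAL; 7-point compound titration. Sequential 30 min room-temperature steps; non-biotinylated SIRPalpha as control inhibitor.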

Molecules are shown by their SMILES. Inconclusive results are not listed. Calls of active or inactive are those of the source. Unless noted, the call rests on the fitted dose curve; in most records, active means well fitted curve in the direction sought with a large enough effect; inconclusive means small, poorly fitted or top-dose-only effect, or another doubt; inactive means no such curve, though single readings can be large; an effect the other way counts as inactive or inconclusive.

Parathyroid hormone/parathyroid hormone-related peptide receptor (Homo sapiens), sequence (Q03431 whole entry, looked up): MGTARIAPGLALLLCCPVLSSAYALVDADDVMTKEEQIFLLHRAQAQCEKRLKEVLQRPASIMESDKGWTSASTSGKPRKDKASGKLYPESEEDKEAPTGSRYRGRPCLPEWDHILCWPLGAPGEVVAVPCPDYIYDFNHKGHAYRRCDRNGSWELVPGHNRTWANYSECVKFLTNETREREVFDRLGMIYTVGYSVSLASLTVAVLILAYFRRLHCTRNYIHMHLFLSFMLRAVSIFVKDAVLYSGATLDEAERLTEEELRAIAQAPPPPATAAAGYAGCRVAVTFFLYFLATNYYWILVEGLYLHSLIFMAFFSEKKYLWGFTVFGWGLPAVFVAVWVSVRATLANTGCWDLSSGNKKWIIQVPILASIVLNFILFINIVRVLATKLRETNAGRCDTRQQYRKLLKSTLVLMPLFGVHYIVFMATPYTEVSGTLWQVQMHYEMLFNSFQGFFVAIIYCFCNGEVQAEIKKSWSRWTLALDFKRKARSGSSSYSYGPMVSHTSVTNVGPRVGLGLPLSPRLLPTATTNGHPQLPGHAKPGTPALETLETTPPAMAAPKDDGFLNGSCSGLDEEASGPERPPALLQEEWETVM
T1 sequence (P78324 whole entry, looked up): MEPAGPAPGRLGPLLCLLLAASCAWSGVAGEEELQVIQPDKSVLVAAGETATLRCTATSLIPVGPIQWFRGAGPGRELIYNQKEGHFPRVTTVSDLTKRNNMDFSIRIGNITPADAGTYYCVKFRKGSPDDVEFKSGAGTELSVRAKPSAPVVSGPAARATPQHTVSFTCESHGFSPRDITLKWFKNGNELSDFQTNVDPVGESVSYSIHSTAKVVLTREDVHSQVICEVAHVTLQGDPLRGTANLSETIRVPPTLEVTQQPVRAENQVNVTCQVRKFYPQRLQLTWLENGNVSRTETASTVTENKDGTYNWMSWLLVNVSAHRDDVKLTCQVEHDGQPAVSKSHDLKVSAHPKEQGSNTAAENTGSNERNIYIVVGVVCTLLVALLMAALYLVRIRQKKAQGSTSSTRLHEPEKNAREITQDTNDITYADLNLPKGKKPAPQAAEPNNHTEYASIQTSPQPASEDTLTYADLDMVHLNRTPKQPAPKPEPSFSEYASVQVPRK
T1 sequence (Q08722 whole entry, looked up): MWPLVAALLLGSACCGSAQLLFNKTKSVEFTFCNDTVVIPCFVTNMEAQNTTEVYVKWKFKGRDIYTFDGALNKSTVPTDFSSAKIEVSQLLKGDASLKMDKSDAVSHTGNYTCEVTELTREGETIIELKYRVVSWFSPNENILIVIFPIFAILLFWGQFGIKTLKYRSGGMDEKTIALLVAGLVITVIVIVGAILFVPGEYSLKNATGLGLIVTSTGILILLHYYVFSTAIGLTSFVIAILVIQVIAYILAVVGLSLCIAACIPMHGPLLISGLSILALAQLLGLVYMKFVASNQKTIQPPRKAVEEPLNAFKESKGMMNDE
Atrial natriuretic peptide receptor 2 (Homo sapiens), sequence (P20594 whole entry, looked up): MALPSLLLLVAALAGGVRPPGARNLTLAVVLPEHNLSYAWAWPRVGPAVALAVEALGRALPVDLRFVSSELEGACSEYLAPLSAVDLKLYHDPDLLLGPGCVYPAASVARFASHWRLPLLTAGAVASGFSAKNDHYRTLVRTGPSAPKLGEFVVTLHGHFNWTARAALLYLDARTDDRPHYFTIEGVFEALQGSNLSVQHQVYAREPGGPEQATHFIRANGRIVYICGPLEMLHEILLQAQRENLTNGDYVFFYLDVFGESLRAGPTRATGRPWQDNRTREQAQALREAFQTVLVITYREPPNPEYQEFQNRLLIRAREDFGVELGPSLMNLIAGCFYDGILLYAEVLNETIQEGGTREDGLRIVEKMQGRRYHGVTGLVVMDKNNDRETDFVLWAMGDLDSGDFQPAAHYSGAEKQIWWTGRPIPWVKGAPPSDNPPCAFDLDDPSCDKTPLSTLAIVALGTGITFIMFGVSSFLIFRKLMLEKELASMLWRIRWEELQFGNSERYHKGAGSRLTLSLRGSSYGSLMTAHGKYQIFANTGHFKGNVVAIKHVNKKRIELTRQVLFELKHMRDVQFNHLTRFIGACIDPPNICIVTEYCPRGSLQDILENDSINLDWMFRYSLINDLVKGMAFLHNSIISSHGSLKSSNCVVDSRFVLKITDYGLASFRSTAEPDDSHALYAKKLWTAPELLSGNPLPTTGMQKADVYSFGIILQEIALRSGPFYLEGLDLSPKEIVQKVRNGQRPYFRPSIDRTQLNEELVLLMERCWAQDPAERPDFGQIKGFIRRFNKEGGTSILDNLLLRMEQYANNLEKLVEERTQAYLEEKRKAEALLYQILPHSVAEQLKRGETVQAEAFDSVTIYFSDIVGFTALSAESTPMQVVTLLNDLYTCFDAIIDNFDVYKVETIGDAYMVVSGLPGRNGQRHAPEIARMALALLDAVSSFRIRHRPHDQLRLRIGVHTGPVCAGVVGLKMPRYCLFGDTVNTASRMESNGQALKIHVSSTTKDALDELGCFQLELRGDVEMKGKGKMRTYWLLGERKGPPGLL

On to `COc1ccc(/C=C/C(=O)Nc2ccccc2C(=O)O)cc1OC`, for which the Potency in experiment [1] is 3.69 µM (active). For the same compound, the Potency result in experiment [2], in experiment [3] and in experiment [4] was “inactive” in each case.

For the compound `O=C(Nc1cccc(C(=O)Nc2ccc(S(=O)(=O)O)c3cc(S(=O)(=O)O)cc(S(=O)(=O)O)c23)c1)Nc1cccc(C(=O)Nc2ccc(S(=O)(=O)O)c3cc(S(=O)(=O)O)cc(S(=O)(=O)O)c23)c1`, the Potency result in experiment [1], in experiment [2], in experiment [3] and in experiment [5] was “inactive” throughout.

Take `CN1C2CC(OC(=O)[C@H](CO)c3ccccc3)CC1C1OC12` (some centres undefined): the Potency entry in experiment [1], in experiment [2] and in experiment [5] was “inactive” throughout.

As to `NO`, the Potency result in experiment [1], in experiment [2] and in experiment [5] was “inactive” each time.

Take `CNc1ncnc2c1ncn2[C@@H]1O[C@H](CO)[C@@H](O)[C@H]1O`: the Potency entry in experiment [1], in experiment [2], in experiment [3], in experiment [4] and in experiment [5] was “inactive” in each case. Also, the outcome in experiment [6] was inactive.

For the compound `OC[C@H]1O[C@@H](n2cnc3c(NC4CCCC4)ncnc32)[C@H](O)[C@@H]1O`, the Potency result in experiment [1], in experiment [2], in experiment [3], in experiment [4] and in experiment [5] was “inactive” throughout. For the same compound, the result in experiment [6] was inactive.

Regarding `CCCCCCCC/C=C\CCCCCCCC(=O)NCCO`, the Potency result in experiment [1], in experiment [2], in experiment [3], in experiment [4] and in experiment [5] was “inactive” in each case. Further, in experiment [6], the result was inactive.

As for `O=C(O)c1cc([N+](=O)[O-])ccc1NCCCc1ccccc1`, the Potency result in experiment [1], in experiment [2], in experiment [3], in experiment [4] and in experiment [5] was “inactive” in each case.

Take `CCCCCCCCCCCCCCCCCC(=O)OC(CC(=O)O)C[N+](C)(C)C` (centres undefined): the Potency entry in experiment [1], in experiment [2], in experiment [3], in experiment [4] and in experiment [5] was “inactive” each time. Moreover, in experiment [6], the outcome was inactive.

Consider `CN1CCc2cccc3c2C1Cc1ccc(O)c(O)c1-3` (centres undefined), for which the Potency result in experiment [1], in experiment [2], in experiment [4] and in experiment [5] was “inactive” in each case.

As to `O=C(/C=C/c1ccc(O)c(O)c1)OCCc1ccccc1`, the Potency result in experiment [1], in experiment [2], in experiment [3], in experiment [4] and in experiment [5] was “inactive” each time. Besides, the outcome in experiment [6] was inactive.

Consider `CN1CCc2ccccc2Cc2[nH]c3ccccc3c2CC1`, for which the Potency result in experiment [1], in experiment [2], in experiment [3], in experiment [4] and in experiment [5] was “inactive” each time.

In the case of `c1ccc(-c2ccccn2)nc1`, the Potency entry in experiment [1], in experiment [2] and in experiment [5] was “inactive” throughout.

As for `OCC1O[C@H](O)C(Cl)C(O)C1O` (some centres undefined), the Potency entry in experiment [1], in experiment [2], in experiment [3], in experiment [4] and in experiment [5] was “inactive” in each case.

`CC(=O)SCC[N+](C)(C)C`: the Potency entry in experiment [1], in experiment [2], in experiment [3], in experiment [4] and in experiment [5] was “inactive” throughout. For the same compound, the outcome in experiment [6] was inactive.

With `CCCCCCCCc1ccc(-c2ccc(C(=O)O)cc2)cc1`, the Potency entry in experiment [1], in experiment [2] and in experiment [5] was “inactive” each time.

For `NCCCCCCCCCCN`, the Potency entry in experiment [1], in experiment [2], in experiment [3], in experiment [4] and in experiment [5] was “inactive” in each case. Moreover, the result in experiment [6] was inactive.

Take `COC1=C(OC)C(=O)c2ccccc2C1=O`: the Potency entry in experiment [1], in experiment [2], in experiment [3], in experiment [4] and in experiment [5] was “inactive” throughout.

As to `O=C(c1cc(O)c(O)c([N+](=O)[O-])c1)c1ccccc1F`, the Potency entry in experiment [1], in experiment [2], in experiment [3], in experiment [4] and in experiment [5] was “inactive” each time.

For `CN(C)c1nc(N)c(C(=O)N=C(N)N)nc1Cl`, the Potency entry in experiment [1], in experiment [2], in experiment [3], in experiment [4] and in experiment [5] was “inactive” in each case.

In the case of `NC(CCCP(=O)(O)O)C(=O)O` (centres undefined), the Potency result in experiment [1], in experiment [2], in experiment [3], in experiment [4] and in experiment [5] was “inactive” throughout. Besides, in experiment [6], the outcome was inactive.

Take `CCCCCCCCCCCCCCCC(=O)OC(CC(=O)O)C[N+](C)(C)C` (centres undefined): the Potency entry in experiment [1], in experiment [2], in experiment [3] and in experiment [5] was “inactive” throughout. In addition, the result in experiment [6] was inactive.

With `N#C/C(=C\c1c[nH]c2ccccc12)C(=O)c1ccc(O)c(O)c1`, the Potency entry in experiment [1] and in experiment [5] was “inactive” throughout.

As to `COc1cc2nc(N3CCN(C(=O)OCc4ccccc4)C(C(=O)NC(C)(C)C)C3)nc(N)c2cc1OC` (centres undefined), the Potency entry in experiment [1] and in experiment [5] was “inactive” in each case.

In the case of `NC(=S)NCCC[C@H](N)C(=O)O`, the Potency entry in experiment [1] and in experiment [5] was “inactive” in each case.

On to `CSc1ccccc1N1CCN(CCCCCC(=O)NC2CCCc3ccccc32)CC1` (centres undefined), for which the Potency result in experiment [1] was “inactive”. Besides, in experiment [6], the result was inactive.

For the compound `CCNC(=O)[C@H]1O[C@@H](n2cnc3c(N)nc(NCCc4ccc(CCC(=O)O)cc4)nc32)[C@H](O)[C@@H]1O`, the Potency entry in experiment [1] and in experiment [5] was “inactive” each time.

As for `CSc1nc(N)c2ncn([C@@H]3O[C@H](COP(=O)(O)OP(=O)(O)OP(=O)(O)O)[C@@H](O)[C@H]3O)c2n1`, the Potency result in experiment [1], in experiment [3], in experiment [4] and in experiment [5] was “inactive” throughout. Besides, the result in experiment [6] was inactive.

On to `CO/S(=N\S(=O)(=O)c1ccc(Cl)cc1)c1ccc([N+](=O)[O-])cc1` (centres undefined), for which the Potency entry in experiment [1] and in experiment [5] was “inactive” in each case.

`CC[C@@H](C)[C@H]1O[C@]2(CC[C@H]1C)C[C@@H]1C[C@@H](CC=C(C)[C@@H](O[C@H]3C[C@H](OC)[C@@H](O[C@H]4C[C@H](OC)[C@@H](O)[C@H](C)O4)[C@H](C)O3)[C@@H](C)C=CC=C3CO[C@@H]4[C@H](O)C(C)=C[C@@H](C(=O)O1)[C@]34O)O2`: the Potency result in experiment [1], in experiment [3], in experiment [4] and in experiment [5] was “inactive” throughout. Also, the outcome in experiment [6] was inactive.
